According to article PMC4336329 (PLoS ONE, 2015):
In all, about 310,000 compounds went through this assay and about 14,000 (4.5%) showed an effect of 50% or more. The effect is printed as a negative number. What follows is part of a selection rich in strong results, with near analogues and random picks from the rest.

molecular target: human ether-à-go-go-related gene (hERG) potassium channel (human, UniProt Q12809); assay: primary screen, population patch clamp on CHO cells stably expressing hERG; higher = less effect of the substance
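Note: peak tail current of the secondary pulse compared with the same well before compound.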

Sequence of human ether-à-go-go-related gene (hERG) potassium channel (Q12809 whole entry, looked up): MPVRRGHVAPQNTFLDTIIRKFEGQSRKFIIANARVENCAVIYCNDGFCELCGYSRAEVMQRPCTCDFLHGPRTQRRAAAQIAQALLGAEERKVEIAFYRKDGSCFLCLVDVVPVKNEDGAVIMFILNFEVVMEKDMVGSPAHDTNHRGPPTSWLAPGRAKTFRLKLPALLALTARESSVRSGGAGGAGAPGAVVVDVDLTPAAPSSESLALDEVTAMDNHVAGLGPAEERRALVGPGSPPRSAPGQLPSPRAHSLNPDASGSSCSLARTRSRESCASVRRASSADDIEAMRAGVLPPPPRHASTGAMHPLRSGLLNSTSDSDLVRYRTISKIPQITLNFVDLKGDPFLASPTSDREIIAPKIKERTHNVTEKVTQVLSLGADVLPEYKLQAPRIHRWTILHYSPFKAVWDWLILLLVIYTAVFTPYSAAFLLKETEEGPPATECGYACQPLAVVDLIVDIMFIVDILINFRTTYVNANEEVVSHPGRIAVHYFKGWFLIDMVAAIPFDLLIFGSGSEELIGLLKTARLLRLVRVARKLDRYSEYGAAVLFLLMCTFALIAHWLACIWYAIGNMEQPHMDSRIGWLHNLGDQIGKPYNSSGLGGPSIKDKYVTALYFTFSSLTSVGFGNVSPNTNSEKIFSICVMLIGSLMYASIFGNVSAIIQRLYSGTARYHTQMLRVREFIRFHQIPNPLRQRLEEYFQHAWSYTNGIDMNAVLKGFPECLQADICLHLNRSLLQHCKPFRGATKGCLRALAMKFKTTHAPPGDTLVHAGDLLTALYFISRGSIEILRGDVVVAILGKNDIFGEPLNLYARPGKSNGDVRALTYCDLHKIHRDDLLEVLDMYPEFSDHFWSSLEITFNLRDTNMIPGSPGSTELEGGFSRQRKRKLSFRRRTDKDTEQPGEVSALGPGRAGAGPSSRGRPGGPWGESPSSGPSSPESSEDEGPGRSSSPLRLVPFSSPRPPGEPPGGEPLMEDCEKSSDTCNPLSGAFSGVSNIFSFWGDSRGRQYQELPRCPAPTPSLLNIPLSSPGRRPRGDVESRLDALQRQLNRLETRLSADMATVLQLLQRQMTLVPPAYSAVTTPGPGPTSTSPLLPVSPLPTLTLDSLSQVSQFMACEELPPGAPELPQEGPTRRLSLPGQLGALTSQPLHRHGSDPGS

Compound | hERG current change (%, negative = inhibition) at 10uM [%]
CC(CNCc1ccc2c(c1)OCO2)NCc1ccc2c(c1)OCO2 (centres unmarked) | -54.5
CCc1ccccc1OCC(=O)OCC(=O)Nc1cc(C)on1 | -2.74
O=C(CC(Cc1ccccc1)C(=O)O)Nc1ccccc1 (centres unmarked) | 25.2
CC(C)c1csc(CN2CCN(Cc3ccc(F)c(F)c3)C(CCO)C2)n1 (centres unmarked) | -19.3
COC(=O)C1C2C=CC3(CN(c4ccc(Cl)c(F)c4)C(=O)C13)O2 (centres unmarked) | 4.99
CC(OC(=O)c1ccc(Cl)c([N+](=O)[O-])c1)C(=O)N1CCN(Cc2ccccc2)CC1 (centres unmarked) | -71.1
COc1cccc(CNC(=O)CCNS(=O)(=O)c2ccc(Br)s2)c1 | -10.2
Cc1ccc(C)c(NC(=O)CCN2CC(C)OC(C)C2)c1 (centres unmarked) | 1.59
CC(=O)c1cccc(NC(=O)CN2CCN(S(=O)(=O)/C=C/c3ccccc3)CC2)c1 | -53.9
Cn1c(=O)n(CCCOc2ccc(Cl)cc2)c2ccccc21 | -13.7
O=C(NC1CC1)c1ccc2c3c(cccc13)CC2 | -2.52
Cc1cccc(-c2nn(-c3ccccc3)cc2C(=O)NCC(c2cccs2)N2CCOCC2)c1 (centres unmarked) | -4.33
CC(C)C(NS(=O)(=O)c1cccc2nsnc12)C(=O)NCc1ccc2c(c1)OCO2 (centres unmarked) | -18.7
Cc1cccc(/C=C2/Sc3ccc(C(=O)NCCCN4CCOCC4)cc3NC2=O)c1 | -25.3
CC1=NN(C(=O)c2ccccc2Cl)C(O)(c2cccnc2)C1 (centres unmarked) | 17.8
Cc1cc(C)c[n+](CC(=O)c2ccc(-c3ccccc3)cc2)c1.[Br-] | -45.3
COC(=O)c1ccc(CN2CCC(Oc3ccc(C(=O)N4CCCCC4)cc3)CC2)cc1 | -51.7
COc1ccc(S(=O)(=O)N2CCOCC2)cc1NC(=O)CSc1nnc(C2CC2)n1C1CC1 | 2.57
C/C(=N\NC(=O)COc1ccccc1F)c1cc2ccccc2o1 | 3.99

Compound | hERG current change (%, negative = inhibition) at 10uM [%]
CC(C)CNC(=O)CSc1ccc(Cl)cc1 | -3.84
COc1ccccc1N1CCN(C(=O)CSc2nnc3n2C(C)(C)Cc2ccccc2-3)CC1 | -37.4
CC1CN(C(=O)CCC(=O)NCc2ccc(Cl)cc2)c2ccccc2O1 (centres unmarked) | -53.6
CC(C)c1ccc(/C=C(\NC(=O)c2ccccc2)C(=O)NCCN2CCOCC2)cc1 | -61
CC1CN(S(=O)(=O)c2cccc(C(=O)N(CCc3ccccc3)Cc3ccccc3)c2)CC(C)O1 (centres unmarked) | -7
CCOC(=O)c1ccc2c(c1)n(CCCS(=O)(=O)[O-])c(/C=C/c1ccc(Cl)cc1)[n+]2CC | -23.1
COCC(=O)N1CCC(n2nccc2NC(=O)c2ccccc2OC)CC1 | -1.85
N#Cc1c(N)n(-c2ccc(O)cc2)c2nc3ccccc3nc12 | 8.96
COc1cccc(OC)c1C(=O)Nc1c(C(=O)N2CCN(c3ccccn3)CC2)oc2ccccc12 | -61.6
CC(=O)Nc1ccc(NC(=O)c2cc(-n3cnnc3)ccc2Cl)cc1 | 15.7
Cc1ccc(OCCN2CCN(C(=O)CCC(=O)Nc3nnc(C)s3)CC2)cc1 | -7.69
Cl.O=C(NCCCN1CCOCC1)c1ccc(CSc2ccc(Cl)cc2)cc1 | -59.2
Fc1ccc(NC(=S)N2CCCC2)cc1Cl | 8.95
CCN(C(=O)COC(=O)CSc1ccc(C(N)=O)cc1[N+](=O)[O-])C1CCCCC1 | 5.86
CCc1noc(C)c1C(=O)N1CCCSC1=Nc1ccccc1OC | -8.77
COc1ccc(S(=O)(=O)N2CCC(C(=O)Nc3ccccc3N3CCCCC3)CC2)cc1OC | 3.04
Cc1ccccc1C(=O)NC(C(N)=O)P(=O)(OC(C)C)OC(C)C (centres unmarked) | -55.2
COc1ccc(-c2ccc(C(=O)C3CC3)cc2)cc1 | 14.7
O=c1n(Cc2ccccc2F)c2ccccc2n1Cc1ccccc1F | 19.4

Compound | hERG current change (%, negative = inhibition) at 10uM [%]
CCOC(=O)c1cc(-c2ccncc2)nc2c1c(C)nn2C | -14.8
OCCNCC(O)Cn1c2ccccc2c2ccccc21 (centres unmarked) | 10.2
C=C(C)C(=O)N1CC2(CC(c3cccc(NC(=O)COc4ccc(Cl)cc4)c3)=NO2)C[C@@H]1C(N)=O (some centres unmarked) | -15.3
Cn1c(=O)c2sccc2n2c(CCCC(=O)NCc3ccco3)nnc12 | -1.92
CC1CN(S(=O)(=O)c2cccc(C(=O)Nc3ccc(S(=O)(=O)NC4=NCCCCC4)cc3)c2)CC(C)O1 (centres unmarked) | -5.97
COc1ccccc1NC(=O)Nc1nc(CC(=O)Nc2ccc(F)cc2)cs1 | -1.25
OCCOc1ccc(C2=NCCO2)cc1 | -23.3
Cc1cc(S(=O)(=O)NCC(C)C)ccc1OCC(=O)NCC1CCCO1 (centres unmarked) | 8.03
CCc1nc(SCc2ccc(Cl)cc2)n[nH]1 | 12
CCOC(=O)c1nn(-c2ccc([N+](=O)[O-])cc2)cc1O | 2.65
CCS(=O)(=O)N1CCC(N2CCN(c3ccccc3)CC2)CC1 | -10.9
O=C(COC(=O)/C=C/c1cccc(Br)c1)NC1CC1 | -2.84
C=CCNC(=O)c1onc(CSc2ccc(Cl)cc2)c1C(=O)O | 15.2
O=C(Nc1ccccc1C(=O)Nc1ccccc1C(=O)O)c1ccccc1 | 20.5
O=C(O)CNC(=O)/C(=C\c1cccc([N+](=O)[O-])c1)NC(=O)c1ccco1 | 15.7
O=C(c1cc2ccccc2o1)N(Cc1ccco1)Cc1cccs1 | -35.4
COc1ccc(C(=O)C2CCCN(Cc3ccccn3)C2)c(OC)c1 (centres unmarked) | -55.7
O=c1c2cc(NC(=S)NCCCN3CCC(Cc4ccccc4)CC3)ccc2nc2n1CCCCC2 | -82.1
